Here are results for 35 compounds from PubChem BioAssay.

The list shows a part of the results. Values without a mark were called inactive. Activity calls are given as the source filed them.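 Rule for the calls: active = mean inhibition above a cutoff equal to the average over all tested compounds plus one standard deviation (cut at about 70% in these data); inactive = the rest.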

The nature of this experiment: nonselective effects on VP16 transactivation – cell-based, luminescence, CHO-S, high throughput, counter-screen for NR2E3 agonist project, confirmation (AID 624379).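 Note: luciferase from a UAS reporter driven by GAL4-VP16 transactivation; 0% = DMSO with VP16-transfected cells and 100% = DMSO with cells lacking VP16; higher means less reporter light so more repression of VP16 activity.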 Particulars: CHO-S GAL4-VP16 luciferase reporter, at 3.98 µM, hits give high values. Background: The purpose of a counterscreen is to sort out artefacts and off-target activity.
One may read the inhibition as the relative decrease from the control value, in per cent. For `COc1ccc(CNS(=O)(=O)c2ccc(-c3cnc(C4CC4)o3)cc2)cc1`, the inhibition was 55.8%. Take `CCOc1ccc(S(=O)(=O)N2CCCCCC2)c2ccccc12`: the inhibition was -4.92%. Consider `COc1ccc(S(=O)(=O)N2CCN(C(C)C(=O)Nc3ccc(C(C)C)cc3)CC2)cc1` (stereo not given), for which the inhibition is -0.89%.

`CN(C)C(=S)N=c1ssc(=S)n1Cc1ccco1`: the inhibition is -46.1%. The result for `c1ccc(C2c3[nH]c4ccccc4c3CCN2Cc2cccn2-c2cccnc2)nc1` (stereo not given) reads -5.76%. As to `N#Cc1c(-c2ccccc2)nc(SCc2cccc(C(F)(F)F)c2)[nH]c1=O`, the inhibition was 30.9%.

Take `COc1cccc(CNS(=O)(=O)c2ccc3c(c2)CC(C)N3C(=O)C2CCC2)c1` (stereo not given): the inhibition is 58.5%.

As for `O=C(NC1=CC(=O)c2ccccc2C1=O)c1ccccc1`, the inhibition is 17.1%. Turning to `C/C(=N\NC(=S)NCc1ccccc1)c1ccc(Cl)cc1`, the inhibition was -14.2%. Take `CCCOc1ccccc1C1CC(=O)Nc2cc3c(cc21)OCO3` (stereo not given): the inhibition is 26.1%. Turning to `O=S(=O)(c1cccc(Cn2nnc(-c3ccc(F)cc3)n2)c1)N1CCOCC1`, the inhibition was 39.4%. Consider `Cc1ccc(S(=O)(=O)N2CCN(c3ncnc4ccccc34)CC2)cc1`, for which the inhibition is 80.5% (active).

In the case of `CCC(C)N1C(=O)S/C(=C/c2ccc(Sc3nc4ccccc4[nH]3)o2)C1=O` (stereo not given), the inhibition was 69.8%. The result for `COc1cccc(NS(=O)(=O)c2ccc(-c3coc(C)n3)cc2)c1` reads 37.3%; that for `Clc1ccc(-n2nnnc2-c2cnc(-c3ccccn3)nc2-c2cccs2)cc1`, -8.49%. In the case of `COc1ccc(C(=O)NNC(=S)NC(=O)c2ccccc2[N+](=O)[O-])cc1` it was -6.68%; in that of `CCCc1cc(=O)[nH]c(SCC(=O)Nc2sc3c(c2C#N)CCCC3)n1`, 41.8%; in that of `O=C1/C(=C\c2ccc([N+](=O)[O-])cc2)CS(=O)(=O)C/C1=C/c1ccc([N+](=O)[O-])cc1`, 53.2%. In the case of `COc1ccc(S(=O)(=O)NCCCCOc2ccc(Cl)cc2)cc1`, the inhibition was 86.5% (active). The result for `COC(=O)c1ccc(NC(=O)c2ccccc2NS(=O)(=O)c2ccccc2)cc1` reads 57.7%; that for `CNC(=O)c1sc(Nc2ccc(OCc3ccccc3)cc2)nc1C`, 30%. The result for `COC(=O)c1sccc1NC(=O)CSc1ccccc1NS(=O)(=O)c1cc(Cl)ccc1Cl` reads 74.7% (active); that for `Cc1cccc(NS(=O)(=O)c2ccc(-c3cnc(C4CC4)o3)cc2)c1`, 37.9%. The result for `Cc1ccc(S(=O)(=O)N2[C@@H](c3ccc(Br)cc3)C(C(=O)O)=C[C@H]2CC2CCCC2)cc1` reads 26.5%.

Turning to `Cc1nc2c(OCc3cccc(Cl)c3)cccn2c1N(C)CC1CC1`, the inhibition is 19.3%.

As to `COc1cc(NS(=O)(=O)c2ccc3ccccc3c2)c2ncccc2c1`, the inhibition is 31.6%.

With `Cc1cc2nc(-c3ccc(Cl)cc3)c(Cc3cccc(F)c3)n2c(C)c1Br`, the inhibition is -25.9%. On to `CCOC(=O)CC1(NC(=O)c2cc(COc3cncc(Cl)c3)on2)CCCCC1`, for which the inhibition is 44.2%.

Turning to `OC(c1ccc(Cl)cc1)c1ncc(-c2ccc(Cl)cc2)[nH]1` (stereo not given), the inhibition is 58.9%.

Consider `Cc1ccc(NS(=O)(=O)c2ccc(-c3coc(C)n3)cc2)c(C)c1`, for which the inhibition was 46.7%. As for `CC1CCCCN1S(=O)(=O)c1ccc(C(=O)Nc2nnc(-c3cccs3)o2)cc1` (stereo not given), the inhibition is 32%. For `CCCC1CCC(=NNC(=S)NCCc2ccccc2)CC1` (stereo not given), the inhibition was -1.56%. In the case of `Cc1[nH]n(-c2cccc(Cl)c2)c(=O)c1-c1ccc(Cl)cc1`, the inhibition is 71.3% (active). In the case of `Cc1csc(NC(=S)Nc2cccc(Cl)c2)n1` it was -129%; in that of `CCC1(C)Cc2c(sc3[nH]c(=S)n(Cc4ccccc4)c(=O)c23)CO1` (stereo not given), 34.4%.
